Reference: PubChem BioAssay AID1159580 (chemical genetic matrix, 2015)
About 2,000 (36%) of roughly 5,500 compounds were called active. About 18% were inconclusive and are not listed. Rule as the data show it: active = normalized growth mostly below about 0.91 (no sharp cut-off); inconclusive = no clear call, values can overlap the other calls; inactive = mostly above about 0.92. The list shows a part of the results.

Assay: chemical genetic growth profiling, strain panel (AID 1159580);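 also: tested at 20 µM; growth read once vehicle control cultures reached saturation at 30 °C; 1 = growth at the plate median or of vehicle wells; lower values mean less growth of the strain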
Settings: growth OD

Measured: normalized growth

Nc1nc(/C(=C/CC(=O)O)C(=O)N[C@@H]2C(=O)N3C(C(=O)O)=CCS[C@H]23)cs1
inactive: S. cerevisiae deletion strains, locus YJR075W, strain HOC1, hits give low values 1.01 | S. cerevisiae deletion strains, locus YKL009W, strain mrt4, hits give low values 0.986 | S. cerevisiae deletion strains, locus YKL068W, hits give low values 0.997 | S. cerevisiae deletion strains, locus YKL085W, strain MDH1 (second series), hits give low values 0.987 | S. cerevisiae deletion strains, locus YKL085W, strain MDH1, hits give low values 0.987 | S. cerevisiae deletion strains, locus YKL160W, strain elf1, hits give low values 0.993 | S. cerevisiae deletion strains, locus YKL190W, strain CNB1, hits give low values 1.01 | S. cerevisiae deletion strains, locus YKR001C, strain vps1, hits give low values 0.981 | S. cerevisiae deletion strains, locus YKR026C, strain gcn3, hits give low values 1 | S. cerevisiae deletion strains, locus YKR091W, strain srl3, hits give low values 1.01 | S. cerevisiae deletion strains, locus YLL001W, strain dnm1, hits give low values 1.01 | S. cerevisiae deletion strains, locus YLL026W, hits give low values 1.01 | S. cerevisiae deletion strains, locus YLL041C, strain sdh2, hits give low values 1.01 | S. cerevisiae deletion strains, locus YLR027C, strain aat2, hits give low values 1.01 | S. cerevisiae deletion strains, locus YLR039C, strain RIC1, hits give low values 1.03 | S. cerevisiae deletion strains, locus YLR058C, strain SHM2, hits give low values 0.996 | S. cerevisiae deletion strains, locus YLR102C, strain apc9, hits give low values 0.996 | S. cerevisiae deletion strains, locus YLR113W, strain HOG1, hits give low values 0.998 | S. cerevisiae deletion strains, locus YLR221C, strain rsa3, hits give low values 1.01 | S. cerevisiae deletion strains, locus YLR258W, strain gsy2, hits give low values 0.999 | S. cerevisiae deletion strains, locus YLR262C, strain YPT6 (second series), hits give low values 1.03 | S. cerevisiae deletion strains, locus YLR262C, strain YPT6, hits give low values 1.02 | S. cerevisiae deletion strains, locus YLR268W, strain sec22, hits give low values 0.987 | S. cerevisiae deletion strains, locus YLR320W, strain mms22, hits give low values 1.01 | S. cerevisiae deletion strains, locus YLR330W, strain CHS5, hits give low values 0.99 | S. cerevisiae deletion strains, locus YLR342W, strain FKS1 (second series), hits give low values 1 | S. cerevisiae deletion strains, locus YLR342W, strain FKS1, hits give low values 1.01 | S. cerevisiae deletion strains, locus YLR357W, strain rsc2, hits give low values 1.01 | S. cerevisiae deletion strains, locus YLR370C, strain arc18, hits give low values 1 | S. cerevisiae deletion strains, locus YLR371W, strain rom2, hits give low values 0.995 | S. cerevisiae deletion strains, locus YLR384C, strain iki3, hits give low values 0.997 | S. cerevisiae deletion strains, locus YLR418C, strain cdc73, hits give low values 1 | S. cerevisiae deletion strains, locus YML016C, strain PPZ1, hits give low values 0.984 | S. cerevisiae deletion strains, locus YML032C, strain rad52, hits give low values 0.997 | S. cerevisiae deletion strains, locus YML120C, strain ndi1, hits give low values 1 | S. cerevisiae deletion strains, locus YML124C, strain tub3, hits give low values 0.982 | S. cerevisiae deletion strains, locus YMR058W, strain fet3, hits give low values 0.998 | S. cerevisiae deletion strains, locus YMR078C, strain ctf18, hits give low values 0.991 | S. cerevisiae deletion strains, locus YMR125W, strain sto1, hits give low values 1.01 | S. cerevisiae deletion strains, locus YMR129W, hits give low values 1.01 | S. cerevisiae deletion strains, locus YMR205C, strain PFK2, hits give low values 1.01 | S. cerevisiae deletion strains, locus YMR223W, strain ubp8, hits give low values 1 | S. cerevisiae deletion strains, locus YMR231W, strain pep5, hits give low values 1.01 | S. cerevisiae deletion strains, locus YMR263W, strain SAP30, hits give low values 1.01 | S. cerevisiae deletion strains, locus YMR307W, strain GAS1, hits give low values 0.996 | S. cerevisiae deletion strains, locus YNL067W, strain RPL9B, hits give low values 1.03 | S. cerevisiae deletion strains, locus YNL071W, strain lat1, hits give low values 1 | S. cerevisiae deletion strains, locus YNL128W, strain TEP1, hits give low values 1.01 | S. cerevisiae deletion strains, locus YNL153C, strain GIM3, hits give low values 0.995 | S. cerevisiae deletion strains, locus YNL183C, strain NPR1, hits give low values 0.961 | S. cerevisiae deletion strains, locus YNL209W, strain ssb2, hits give low values 0.994 | S. cerevisiae deletion strains, locus YNL233W, strain BNI4, hits give low values 0.993 | S. cerevisiae deletion strains, locus YNL248C, strain rpa49, hits give low values 1.01 | S. cerevisiae deletion strains, locus YNL250W, strain rad50, hits give low values 0.987 | S. cerevisiae deletion strains, locus YNL271C, strain bni1, hits give low values 0.987 | S. cerevisiae deletion strains, locus YNL298W, strain CLA4, hits give low values 0.984 | S. cerevisiae deletion strains, locus YNL307C, strain MCK1, hits give low values 0.998 | S. cerevisiae deletion strains, locus YNL322C, strain KRE1 (second series), hits give low values 1.01 | S. cerevisiae deletion strains, locus YNL322C, strain KRE1, hits give low values 0.994 | S. cerevisiae deletion strains, locus YNR049C, strain mso1, hits give low values 1 | S. cerevisiae deletion strains, locus YNR052C, strain pop2, hits give low values 0.983 | S. cerevisiae deletion strains, locus YOL006C, strain TOP1, hits give low values 1.02 | S. cerevisiae deletion strains, locus YOL012C, strain htz1 2.11 | S. cerevisiae deletion strains, locus YOL147C, strain pex11, hits give low values 0.997 | S. cerevisiae deletion strains, locus YOR001W, strain rrp6, hits give low values 1.01 | S. cerevisiae deletion strains, locus YOR061W, strain CKA2, hits give low values 0.984 | S. cerevisiae deletion strains, locus YOR069W, strain VPS5, hits give low values 0.993 | S. cerevisiae deletion strains, locus YOR070C, strain gyp1, hits give low values 1 | S. cerevisiae deletion strains, locus YOR080W, strain dia2, hits give low values 1.01 | S. cerevisiae deletion strains, locus YOR083W, strain WHI5, hits give low values 1.01 | S. cerevisiae deletion strains, locus YOR106W, strain vam3, hits give low values 1.02 | S. cerevisiae deletion strains, locus YOR136W, strain idh2, hits give low values 0.983 | S. cerevisiae deletion strains, locus YOR144C, strain elg1, hits give low values 0.988 | S. cerevisiae deletion strains, locus YOR184W, strain ser1, hits give low values 0.999 | S. cerevisiae deletion strains, locus YOR231W, strain MKK1, hits give low values 0.986 | S. cerevisiae deletion strains, locus YOR265W, strain rbl2, hits give low values 1.01 | S. cerevisiae deletion strains, locus YOR270C, strain vph1, hits give low values 1.06 | S. cerevisiae deletion strains, locus YOR290C, strain snf2, hits give low values 0.995 | S. cerevisiae deletion strains, locus YOR316C, strain cot1, hits give low values 0.992 | S. cerevisiae deletion strains, locus YPL051W, strain arl3, hits give low values 1 | S. cerevisiae deletion strains, locus YPL055C, strain LGE1, hits give low values 1.01 | S. cerevisiae deletion strains, locus YPL078C, strain atp4, hits give low values 1 | S. cerevisiae deletion strains, locus YPL106C, strain sse1, hits give low values 1.01 | S. cerevisiae deletion strains, locus YPL240C, strain hsp82, hits give low values 1.01 | S. cerevisiae deletion strains, locus YPL241C, strain CIN2, hits give low values 0.993 | S. cerevisiae deletion strains, locus YPL256C, strain CLN2, hits give low values 0.961 | S. cerevisiae deletion strains, locus YPR119W, strain clb2, hits give low values 0.997 | S. cerevisiae deletion strains, locus YPR141C, strain kar3, hits give low values 0.99 | S. cerevisiae deletion strains, locus YPR163C, strain tif3, hits give low values 0.982 | S. cerevisiae deletion strains, locus YPR167C, strain met16, hits give low values 0.991 | S. cerevisiae deletion strains, strain wtn01, hits give low values 0.985 | S. cerevisiae strains, strain wild type, hits give low values 1.01
